# PLK1 PBD block: inhibitors of human PLK1 polo-box domain binding | Plk1 PBD binding of FITC phosphopeptide, fluorescence polarization | Potency, µM, without a hit: max response, negative = inhibition, most hits filed as inhibitors | 360,000 compounds, 2.8% hits | AID 720504; also: series mostly up to about 57 µM; nearly all actives have a fitted effect of over 65% in size
# Sfp PPTase inh: blocks B. subtilis Sfp PPTase activity; Q9F4F7; Biochemical Sfp PPTase activity, qHTS; Potency, µM, inactives show largest response in the series, negative = inhibition, most hits filed as inhibitors; 310,000 compounds, 3.5% hits; AID 1490;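 also: the enzyme is Sfp with the accession as filed and its product quenches rhodamine fluorescence; 0% = enzyme reaction without inhibitor and -100% = no enzyme wells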
#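 Fluorescence-quenching assay with 15 nM Sfp, 5 uM rhodamine-CoA and 12.5 uM BHQ-2-labelled ybbR peptide in pH 7.6 Hepes/MgCl2 buffer. Enzyme was pre-incubated with compound for 15 min at room temperature. Rate was taken from the 30-min fluorescence change (525/598 nm).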
# Tau ThT inhib: blocks human tau fibril formation measured by thioflavin T. 270,000 compounds, 2.1% hits. Potency, µM (doses to about 57.4 µM), inactives show top-dose activity, negative = inhibition, actives largely listed as inhibitors. recombinant tau K18 P301L, heparin-induced fibrillization, ThT fluorescence. AID 1460; also: nearly all actives have a fitted effect of over 55% in size
# Target sequence (P10636 561-689 P618L limits assumed): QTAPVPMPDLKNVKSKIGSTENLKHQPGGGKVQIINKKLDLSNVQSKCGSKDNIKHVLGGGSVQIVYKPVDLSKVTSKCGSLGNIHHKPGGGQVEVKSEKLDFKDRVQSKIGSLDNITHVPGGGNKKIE
#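 Heparin-induced fibrillization of the P301L-mutant K18 repeat-domain fragment of human tau was followed by ThT binding in quantitative high-throughput format.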
# VDR inhibitor: vitamin D3 receptor (human) inhibition. Potency, µM, for the others: max response, negative = inhibition, hits mostly inhibitors. P11473. VDR-SRC2-3 peptide fluorescence polarization, 2 h. AID 504847. 400,000 compounds, 0.93% hits
#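 Reagent solutions, kept cold and dark, are dispensed first; compounds are then pinned in at 23 nl, plates briefly spun, and incubated 2 h at ambient temperature. Inhibition of VDR–SRC2-3 peptide binding is read by fluorescence polarization.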
# Tau fluor cs: counter-screen for tau fibril formation inhibitors. tau K18 P301L (four-repeat tau fragment) Alexa594 fluorescence, heparin fibrillization. Potency, µM (series often up to 57.7 µM), inactives show at the top dose activity change, negative = decrease. 280,000 compounds, 0.93% hits; also: nearly all actives have a fitted effect of over 55% in size
#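 Human K18 P301L tau (15 uM unlabeled plus 0.24 uM Alexa 594-labeled, final) in 100 mM sodium acetate pH 7 was mixed with compound and 20 uM heparin and incubated 6 hr at 37 C.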
# Tau FP inhib: blocks human tau fibril formation measured by polarization. P10636. K18 P301L tau heparin fibrillization, Alexa594 FP, 6 h. Potency, µM (titrated, usually from 57.7 µM), for inactives: top-dose activity, negative = inhibition, usual class: inhibitors. 280,000 compounds, 0.39% hits. AID 1468; also: nearly all actives have a fitted effect of over 55% in size
#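 Human tau K18 […] P301L fragment, 15 uM unlabeled plus 0.24 uM Alexa 594-labeled tau (final), with compound and 20 uM heparin in 100 mM sodium acetate pH 7; 6 hr at 37 C, then Alexa 594 FP read.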
# Active calls of the source: *; u = inconclusive; x = no result shown; [ ] = remark or other dose. An excerpt weighted towards active compounds, which were near 6% of everything screened. Calls follow the shape of the dose curve; as a rule, active = well fitted curve in the direction sought with a large enough effect; inconclusive = small, poorly fitted or top-dose-only effect, or another doubt; inactive = no such curve, though single readings can be large; an effect the other way counts as inactive or inconclusive. Unless noted, % is scaled to controls: 0 for no effect and ±100 for the full control effect; potency is read from the fitted curve at half-maximal effect.
SMILES,PLK1 PBD block,Sfp PPTase inh,Tau ThT inhib,VDR inhibitor,Tau fluor cs,Tau FP inhib
Cn1c(=O)n(C)c2cc(CNCCc3ccccc3)ccc21,x,x,2%,5%,-4%,-4%
CCOc1ccc(-c2nc3ccc(-c4nc5ccc(N6CCN(C)CC6)cc5[nH]4)cc3[nH]2)cc1,x,u,2.8µM*,112%,u,6%
CCCN1[C@@H]2C[C@@H](O)CC[C@@H]2C[C@H]1C(=O)OC,x,-4%,u,x,-20%,9%
O=c1[nH]c(=O)n(Cc2ccco2)c(O)c1C=NCc1cccs1,-9%,50µM*,-4%,-12%,-2%,-8%
Cc1ccc(NC(=O)Nc2ccc3nc(N4CCN(C)CC4)cc(C)c3c2)cc1F,x,x,14µM*,16%,7.1µM*[quencher],u
COc1ccc(NC2=NC(C)(C)CS2)cc1,21µM*,56µM*,4%,8%,5%,0%
CCN(c1ccc(C)cc1C)S(=O)(=O)c1nnc(NC(=O)c2ccco2)s1,27µM*,14%,x,12%,x,x
CCOc1cc(C=C2C(=O)NC(=O)NC2=O)ccc1OCC(=O)N1CCOCC1,u,u,u,u,-18%,u
Cc1ncc(CN2CC=C(c3ccccc3)CC2)c(N)n1,x,-18%,-10%,x,-11%,7%
O=C1C=CC(=O)C(Cl)=C1,x,4µM*,11µM*,25µM*,u,16µM*
O=C(Oc1ccccc1)N1CCC2(CCN(Cc3ccccc3)CC2)CC1,x,11%,x,-1%,x,x
O=C(CCCN1CCC2(CC1)C(=O)N(Cc1cccc(F)c1)CN2c1ccccc1)c1ccc(F)cc1,x,71µM*,u,u,u,-8%
C#CCN1CC(=O)N(COC(=O)[C@@H]2[C@@H](C=C(C)C)C2(C)C)C1=O,x,12%,x,-13%,x,x
CCOc1ccc(Nc2c(S(=O)(=O)c3ccc(C)cc3)cnc3ccc(F)cc23)cc1,x,x,u,3%,-24%,-5%
CCc1ccccc1N1C(=O)N(Cc2ccccc2C)c2ccccc2S1(=O)=O,x,x,-1%,4%,-18%,u
Clc1c(Cl)c(Cl)c(Cl)c(Cl)c1Cl,x,10%,x,1%,x,x
CCCCC/C=C\C/C=C\C/C=C\C/C=C\CCCC(=O)OCCN,x,63µM*,u,u,-4%,3%
Cc1cc2c(cc(C(=O)N3CCC(C(=O)NC4CCCC4)CC3)n2Cc2c(F)cccc2Cl)o1,-9%,50µM*,u,-5%,-10%,4%
Cc1ccccc1N1CCN(S(=O)(=O)c2nnc(NC(=O)c3ccc(Cl)cc3)s2)CC1,x,x,u,-13%,-26%,-5%
CCOc1ccc(C=C2C(=O)NC(=S)NC2=O)cc1OCC,8.4µM*,x,x,28µM*,x,x
O=C(COc1ccc(Br)cc1)Nc1ccc(Cl)cc1C(=O)c1ccccc1,x,x,-6%,-4%,-16%,-16%
COc1ccc(/C=C2/C(=O)NC(=O)N(Cc3ccco3)C2=O)cc1,x,u,4%,x,4%,3%
CC(C)(C)N1C(=O)NC(=O)/C(=C\c2ccc3c(c2)CCN3CCCCl)C1=O,u,u,x,4%,u,-27%
O=C(NCCN1CCC2(CC1)C(=O)NCN2c1cccc(F)c1)c1ccc2ccccc2c1,4%,x,x,x,x,x
CCOc1ccc(N2C(=O)/C(=C/c3ccc(C)o3)C(=O)NC2=S)cc1,4.7µM*,22µM*,x,u,x,x
Cc1ccc(OCCn2cccc2/C=C2/C(=O)NC(=O)N(Cc3ccco3)C2=O)cc1,2.7µM*,u,x,-12%,-22%,3%
CN1C(=O)C(=Cc2coc3ccccc3c2=O)C(=O)N(C)C1=O,19µM*,-20%,u,u,-8%,u
CC1N(P(=O)(c2ccccc2)c2ccccc2)CC(O)(c2ccccc2)CC12CC2 (stereo not drawn),x,-4%,-13%,x,-3%,15%
